Hits are enriched below; roughly 7.3% of the tested compounds scored in any of these assays.
ELG1 genotoxic: qHTS screen for small molecules that induce genotoxicity in human embryonic kidney (HEK293T) cells expressing luciferase-tagged ELG1 | HEK293T ELG1-luciferase reporter, luminescence, 16 h | Potency, µM (doses to about 46 µM), for the others: at the top dose activity change, positive = activation, hits mostly activators | 330,000 tested, 1.3% active | AID 504466, 2011; note: % of control where 0% means no effect; nearly all actives have a fitted effect of over 60% in size
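After overnight (16 hr) compound treatment at 37 °C, ELG1-luciferase HEK293T cells were lysed with ONE-Glo; luminescence quantified 30 min later at room temperature.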
NPC1 prom act: qHTS Assay for NPC1 Promoter Activators; Potency, µM (top dose mostly 9.22 µM), inactives show at the highest dose activation, usual class: activators; Huh7 NPC1 promoter luciferase reporter, 24 h; 320,000 tested, 2.4% active; note: % of control where 0% means no effect; nearly all actives have a fitted effect of over 60% in size
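Huh7 cells stably carrying NPC1 promoter–luciferase, plated in Opti-MEM with 10% FBS for 2 h, were exposed to compound in DMSO for 24 h at 37 °C; luciferase reagent was added for 10 min and luminescence read.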
SMN2 splice up: qHTS Assay for Enhancers of SMN2 Splice Variant Expression | HEK293 SMN2-luciferase splicing reporter, luminescence, 30-36 h | Potency, µM (doses to about 46.1 µM), for inactives: at the highest dose activity change, positive = activation, most hits filed as activators | 210,000 tested, 2.8% active | AID 1458, 2008; note: % of control where 0% means no effect; nearly all actives have a fitted effect of over 55% in size
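qHTS luciferase splicing reporter: luminescence rises when SMN2 exon 7 is included in transfected HEK293 cells. Compound exposure lasted 30-36 h at 37C, with 4.5 mM final sodium butyrate as control, followed by a ONE-Glo read.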
Luc counter: Counterscreen for Luciferase (Kinase-Glo TM) Inhibition | 200,000 tested, 0.28% active | Potency, µM (highest dose often 38.3 µM), for inactives: at the highest dose activity change, negative = inhibition, most hits filed as inhibitors | Kinase-Glo luciferase, ATP luminescence, 8 min | AID 1379, 2008 | Luciferin 4-monooxygenase (Photuris pensylvanica), Q27757; note: % is set by controls: 0 for no effect and ±100 for the full control effect; nearly all actives have a fitted effect of over 60% in size
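Light output from Kinase-Glo luciferase with luciferin and 10 uM ATP in 50 mM imidazole pH 7.2, KCl, MgCl2, Tween 20, BSA; compound pin-delivered, 8-min ambient incubation, then luminescence read.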
FLuc counter: qHTS profiling assay for firefly luciferase inhibitor/activator using purifed enzyme and Km concentrations of substrates (counterscreen for miR-21 project); Luciferin 4-monooxygenase (Photinus pyralis), P08659; purified FLuc, Km substrates, luminescence inhibition; Potency, µM (titrated, usually from 57.5 µM), inactives show at the highest dose activity change, negative = inhibition, most hits filed as inhibitors; 360,000 tested, 6.9% active; AID 588342, 2011;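 note: plate controls were vehicle for no effect and reference inhibitor for full effect; nearly all actives have a fitted effect of over 55% in size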
Target sequence (P08659 whole entry, looked up): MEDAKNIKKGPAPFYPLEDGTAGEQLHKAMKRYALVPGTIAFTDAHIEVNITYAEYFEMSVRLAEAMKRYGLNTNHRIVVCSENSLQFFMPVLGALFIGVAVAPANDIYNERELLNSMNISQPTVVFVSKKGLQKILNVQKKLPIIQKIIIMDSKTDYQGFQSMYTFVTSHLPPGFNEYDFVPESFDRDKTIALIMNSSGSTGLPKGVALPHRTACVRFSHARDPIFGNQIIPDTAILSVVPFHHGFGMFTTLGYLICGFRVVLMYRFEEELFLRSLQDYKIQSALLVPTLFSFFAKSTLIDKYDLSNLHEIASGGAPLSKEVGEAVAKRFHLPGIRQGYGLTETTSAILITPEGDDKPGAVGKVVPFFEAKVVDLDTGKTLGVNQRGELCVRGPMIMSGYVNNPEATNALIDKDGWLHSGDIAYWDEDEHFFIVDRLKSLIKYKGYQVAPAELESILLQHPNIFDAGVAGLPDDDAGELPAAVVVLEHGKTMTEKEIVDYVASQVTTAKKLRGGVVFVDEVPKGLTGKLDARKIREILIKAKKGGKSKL
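Purified P. pyralis luciferase, 10 nM final, with Km-level 10 uM D-luciferin and 10 uM ATP in 50 mM Tris acetate pH 7.5, 10 mM Mg acetate, 0.01% Tween-20, 0.05% BSA; 6-point qHTS titration about 60 µM downward; luminescence read.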
Rab9 prom act: qHTS Assay for Rab9 Promoter Activators; Potency, µM (highest dose often 9.22 µM), for the others: at the highest dose activation, negative = inhibition, most hits filed as activators; Huh7 Rab9 promoter-luciferase reporter, luminescence, 24 h; 320,000 tested, 2.8% active; AID 485297, 2010; note: % of control where 0% means no effect; nearly all actives have a fitted effect of over 60% in size
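Steps: seed 1500 Huh7 Rab9-luc cells per well, rest 2 h at 37 °C; add compound in DMSO; incubate 24 h; add luciferase reagent, 10 min ambient; read luminescence.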
The depositor's hits bear a star; ? = inconclusive; . = no result shown; [ ] = dose if it differs, or a comment. Calls come from the whole dose curve; as a rule, active = well fitted curve in the direction sought with a large enough effect; inconclusive = small, poorly fitted or top-dose-only effect, or another doubt; inactive = no such curve, though single readings can be large; an effect the other way counts as inactive or inconclusive. Potency is the fitted concentration of half-maximal effect.

SMILES | ELG1 genotoxic | NPC1 prom act | SMN2 splice up | Luc counter | FLuc counter | Rab9 prom act
Cn1c(N)c(C(=O)Nc2cccc(Cl)c2)c(=O)n(C)c1=O | 7.9% | 2.2% | . | . | 5.36µM* | 6.3%
COC(=O)c1nn(-c2ccc(-c3ccccc3)cc2)cc1O | 12.9% | ? | ? | -13.4% | 0.338µM* | ?
O=C(OC1CCCCC1)c1ccc(NC(=O)c2ccco2)cc1 | 8.3% | ? | ? | 1.6% | 13.5µM* | 3.55µM*
CCc1ccc(NC(=O)N2CCC(c3ccccc3)C2)cc1 (configuration not stated) | ? | 1.12µM* | 25.1µM* | 0.5% | 6.75µM* | 0.891µM*
COc1ccc(-c2cc3ncnc(Cl)c3s2)cc1 | ? | 3.55µM* | . | . | 3.38µM* | ?
CCNC(=O)NC(=O)COC(=O)CCCSc1nc2ccccc2[nH]1 | 0.3% | 5.2% | -4.8% | -1.2% | -24.1% | 14.6%
COc1ccc2cc(-c3cc(C(=O)O)c4ccccc4n3)ccc2c1 | ? | 0.112µM* | ? | 7.94µM* | 0.0675µM* | ?
Nc1ccc2oc(-c3ccccc3Br)nc2c1 | . | . | 12.6µM* | . | 3.38µM* | .
CCN(CC)C(=O)c1ccc2c(c1[N+](=O)[O-])C(=O)c1ccccc1C2=O | ? | 2.82µM* | 12.6µM* | 1.9% | 3.3% | 2.24µM*
Cc1cccc(-c2noc(-c3ccoc3C)n2)c1 | ? | 0.355µM* | ? | -24.6% | 4.78µM* | 0.708µM*
Cc1ccc(C(=O)NC2CCN(C(=O)Nc3ccccc3)CC2)cc1 | -0.6% | -2.2% | . | . | 2.5% | 0.2%
CCOc1ccc(NC(=O)CSc2ncc3c(n2)-c2ccc(Cl)cc2N(Cc2ccccc2)S3(=O)=O)cc1 | . | . | . | . | 1.5% | .
Clc1ccc(-c2nc3ccccn3c2CN2CCCCC2)cc1 | 9.7% | 0.8% | -4.7% | -3.2% | ? | 10.9%
Nc1ccccc1-c1nc2ccccc2c(=O)o1 | 0.9% | 7.9% | . | . | 10.7µM* | 17.4%
COc1ccc(-c2nc3ccccc3o2)cc1NC(=O)c1cc(Br)ccc1OC | . | . | -8.3% | . | 1.0% | .
N/C(=N\OC(=O)COc1ccc(Cl)cc1)c1cccnc1 | 9.0% | 4.1% | 19.4% | 0.1% | ? | 1.3%
CCC1=C2CC[C@H]3C(=O)N(c4ccccc4)C(=O)[C@H]3[C@H]2[C@@]2(Cc3ccccc3)C(=NCCOC)OC(=O)N2C1=O | . | . | -2.6% | -2.1% | . | .
COCCN1Cc2cccc(C(=O)Nc3ccc4c(c3)OCCO4)c2C1=O | ? | -0.2% | -18.5% | -12.4% | 21.3µM* | 0.1%
CCN(CC)C(=O)Oc1ccc2c(=O)c(-c3ccc(OC)cc3)coc2c1 | 0.7% | 1.78µM* | -11.6% | -2.5% | 8.49µM* | ?
CCN(CC)S(=O)(=O)c1cc(NC(=O)CNc2cccc(S(=O)(=O)N3CCOCC3)c2)ccc1C | 5.17µM* | -27.8% | . | . | 6.3% | -34.1%
CCOc1cc(/C=N/NC(=O)CSc2nnc(C)s2)ccc1OCc1ccccc1Cl | 0.4% | -0.1% | 7.9% | 1.3% | 1.3% | 1.5%
CC(C)c1cc2cc3ccc(=O)oc3cc2o1 | ? | ? | . | . | 12µM* | ?
CCSc1nnc(NC(=O)/C=C/c2ccco2)s1 | ? | ? | 11.2µM* | 0.4% | -8.1% | 3.98µM*
Cc1cc2oc(=O)cc(-c3ccccc3)c2c(C)c1-c1ccoc1 | . | . | . | 2.3%[39.9 µM] | . | .
CN(Cc1cn(-c2ccccc2)nc1-c1ccc(F)cc1)C(=O)CCC(=O)O | 4.0% | -2.2% | 14.3% | 3.1% | 12µM* | -2.8%
SMILES | ELG1 genotoxic | NPC1 prom act | SMN2 splice up | Luc counter | FLuc counter | Rab9 prom act
CCOc1ccc(C(=S)NC2CCCCC2)cc1 | 13.7% | 3.16µM* | 2.8% | -5.1% | 12µM* | ?
COc1cccc(N2CCN(C(=O)CNC(=O)c3sc4ccccc4c3Cl)CC2)c1 | 0.1% | -1.4% | . | . | ? | 0.7%
CC1CCc2c(sc(NC(=O)CSc3nnc(-c4ccccc4)o3)c2C#N)C1 (configuration not stated) | 9.4% | -2.4% | 8.6% | 1.2% | 2.1% | 1.1%
COc1ccc(-c2ncc(CN3CCC(CO)(Cc4cccc(OC)c4)CC3)cn2)cc1 | -8.8% | -7.3% | . | . | ? | -2.5%
Cc1ccc(SCC(=O)N2CCOCC2)cc1 | ? | 26.1% | 11.2µM* | -0.4% | ? | ?
O=C(CNC(=O)c1ccc(Br)o1)NC12CC3CC(CC(C3)C1)C2 | 10.6% | -3.8% | . | . | -1.2% | 5.3%
COc1ccccc1CCNC(=O)Cn1ccc2cc(S(=O)(=O)N3CCCCC3)ccc21 | . | . | . | . | 2.1% | .
CNS(=O)(=O)c1ccc(NC(=O)c2ccccn2)cc1 | ? | ? | 20µM* | -9.6% | 15.1µM* | 2.82µM*
Cc1ccc(OCCC(=O)OCC(=O)c2c(N)n(C)c(=O)n(C)c2=O)cc1 | -4.0% | 4.0% | . | . | -11.1% | 1.0%
O=C(Nc1nccs1)c1ccccn1 | ? | ? | ? | -13.7% | ? | 3.16µM*
CCCSC1=C(C#N)C2(CCCCC2)C(C#N)=C(N)N1 | -0.8% | -0.5% | . | 0.4% | 21.3µM* | -7.3%
O=C(O)c1cc(NN=C2c3ccccc3-c3ccccc32)ccc1Cl | 1.1% | -2.5% | . | . | ? | 0.5%
COc1ccc(CN2C(=O)c3ccccc3C(/C=N/OCc3ccc(Cl)cc3)C2=O)cc1 (configuration not stated) | -7.6% | -3.5% | -60.7% | 4.1% | 21.3µM* | -3.5%
COc1ccc(OCC(=O)O/N=C(\N)Cc2cccs2)cc1 | 4.9% | 5.7% | -6.8%[1.84 µM] | -2.3% | ? | 3.5%
CC(C)(c1ccccc1)c1ccc(OCc2ccc(C(=O)O)o2)cc1 | ? | 2.82µM* | . | . | 26.9µM* | 1.12µM*
C=CCn1cccc(C(=O)Nc2cc(OC)ccc2OC)c1=O | 0.0% | 13.9% | -2.6% | 0.4% | -5.4% | 21.3%
CC(=O)[C@H](C(=N)C#N)C(=O)Nc1ccccc1 | . | . | -17.2%[9.22 µM] | -1.2%[7.66 µM] | . | .
C[C@@H](C(=O)Nc1ccc2c(c1)OCCO2)n1c(=O)[nH]c2ccccc2c1=O | ? | 3.2% | . | . | 15.1µM* | 17.7%
COc1ccccc1C(=O)CC(=O)c1ccccc1 | ? | ? | . | . | 13.5µM* | 19.8%
Cc1nn(-c2ccccc2)c(N2CCCC2)c1/C=N/NC(=O)c1cc(-c2cccnc2)nc2ccccc12 | -8.8% | -3.0% | -25.9% | 2.2% | 0.8% | -10.4%
O=C(Nc1ccc(N2CCOCC2)cc1)Nc1cnsn1 | 14.5% | ? | 12.6µM* | -8.8% | 16.9µM* | ?
